Assay outcomes from PubChem BioAssay.
SARS PLpro yeast – SARS-CoV PLP inhibition in yeast; Potency, µM (top dose mostly 32.9 µM), most hits filed as activators; AID 485353; hit rate 0.19% among 330,000; S. cerevisiae expressing SARS-CoV PLpro, growth rescue; calls by dose curve; note: nearly all actives have a fitted effect of over 55% in size
AmpC detergent – blocks E. coli AmpC beta-lactamase in detergent assay; AmpC hydrolysis of nitrocefin, absorbance 480 nm, 0.01% Triton; Potency, µM (series often up to 114 µM), most hits filed as inhibitors; hit rate 0.041% among 370,000; AID 485294; note: nearly all actives have a fitted effect of over 25% in size
Target sequence (P00811 whole entry, looked up): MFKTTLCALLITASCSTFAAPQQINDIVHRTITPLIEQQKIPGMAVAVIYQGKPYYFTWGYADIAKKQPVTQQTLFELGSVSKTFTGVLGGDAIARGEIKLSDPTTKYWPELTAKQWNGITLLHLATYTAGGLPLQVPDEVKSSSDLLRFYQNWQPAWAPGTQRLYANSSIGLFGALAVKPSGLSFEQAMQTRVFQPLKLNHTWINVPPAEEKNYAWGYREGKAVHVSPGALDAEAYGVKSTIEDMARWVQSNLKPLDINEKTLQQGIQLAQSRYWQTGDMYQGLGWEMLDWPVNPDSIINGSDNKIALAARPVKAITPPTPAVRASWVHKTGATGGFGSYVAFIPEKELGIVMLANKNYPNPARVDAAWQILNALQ
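AmpC (5.3 nM in the dispensed reagent) in 20 mM phosphate pH 7.0 with 0.01% (detergent screen) or 0.0001% Triton X-100 was preincubated with compounds for 15 min at room temperature. Nitrocefin was then added from an 800 uM solution, and hydrolysis was followed at 480 nm.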
AmpC no deterg – blocks E. coli AmpC beta-lactamase in detergent-free assay; Potency, µM (titrated, usually from 57.1 µM), most hits filed as inhibitors; hit rate 0.52% among 330,000; AID 485341; P00811; AmpC nitrocefin hydrolysis, absorbance 480 nm, 0.0001% Triton; note: nearly all actives have a fitted effect of over 20% in size
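AmpC (5.3 nM in the dispensed reagent) in 20 mM phosphate pH 7.0 with 0.01% (detergent screen) or 0.0001% Triton X-100 was preincubated with compounds for 15 min at room temperature. Nitrocefin was then added from an 800 uM solution, and hydrolysis was followed at 480 nm.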
Sm TGR block – inhibitors of Schistosoma mansoni thioredoxin glutathione reductase. Q962Y6. purified TGR, DTNB reduction, TNB absorbance 405 nm. Potency, µM (top dose mostly 114 µM), actives largely listed as inhibitors. hit rate 3% among 360,000. AID 485364; note: nearly all actives have a fitted effect of over 60% in size
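Kinetic colorimetric format: TGR-catalysed, NADPH-driven DTNB reduction monitored via TNB absorbance. Enzyme dispensed at 20 nM; compound exposure 15 min at room temperature before reaction start.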
Pf growth 48h – P. falciparum growth inhibition at 48 hours (one generation); P. falciparum luciferase growth in erythrocytes, 48 h; Potency, µM (highest dose often 28.7 µM), actives largely listed as inhibitors; hit rate 5.9% among 310,000; AID 504832
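Luminescence readout; reporter = integrated firefly luciferase in P. falciparum. RBC culture at 2% hematocrit, 0.1% parasitemia final, 37 C/5% CO2; decreased signal taken as growth inhibition.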
Pf growth 96h – P. falciparum growth inhibition at 96 hour, primary screen for plastid delayed-death inhibitors | P. falciparum luciferase reporter growth, 96 h | Potency, µM (top dose mostly 28.7 µM), usual class: inhibitors | hit rate 6.9% among 320,000
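Erythrocytes infected with luciferase-expressing P. falciparum were dispensed at 2% hematocrit and 0.05% parasitemia (final), then incubated with compounds 96 hours at 37 C in 5% CO2. Luminescence after detection reagent addition reported growth.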
Of the large screens only hits and unclear results are named; the others gave an inactive call. A selection: hits, their analogues and other compounds. The true share with any hit is near 12%. Unless noted, calls come from the whole dose curve; as a rule, active = well fitted curve in the direction sought with a large enough effect; inconclusive = small, poorly fitted or top-dose-only effect, or another doubt; inactive = no such curve, though single readings can be large; an effect the other way counts as inactive or inconclusive.

CCN1/C(=N\N)c2cccc3cccc1c23	Sm TGR block 22.4µM, Pf growth 96h inconclusive
CN(C)CCC#CC1(O)c2ccccc2-c2ccccc21	none
CCOc1cc(C(=O)NCc2ccc3c(c2)OCO3)cc(OCC)c1OCC	AmpC detergent inconclusive, Sm TGR block 35µM
COc1ccc(CSC2=CS(=O)(=O)c3ccccc3N2)cc1	AmpC detergent inconclusive
c1ccc(COc2ccccc2CNC2CCCC2)cc1	Pf growth 48h inconclusive, Pf growth 96h 5.2µM
O=C(CCC(=O)c1ccc(F)cc1)Nc1cccc(S(=O)(=O)Nc2cccc(Cl)c2)c1	none
CCN(c1cccc(C)c1)S(=O)(=O)c1nnc(NC(=O)c2ccco2)s1	Sm TGR block 25.1µM, Pf growth 96h inconclusive
COc1cc(Nc2ccc(C)cc2)c([N+](=O)[O-])nc1[N+](=O)[O-]	Sm TGR block 25.1µM, Pf growth 48h inconclusive
CC(C)CCCC(C)CCCC(C)CCCCC(C)CCCC(C)CCCC(C)C (centres undefined)	none (no result: SARS PLpro yeast, AmpC detergent, AmpC no deterg, Sm TGR block)
C(=N\Nc1nc(-c2cccnc2)nc2ccccc12)/c1ccccc1	Pf growth 48h inconclusive
COc1ccccc1-c1nc2ccccc2nc1-c1ccccc1	Pf growth 48h inconclusive
O=C(CCCCCn1c(=O)[nH]c2ccsc2c1=O)N1CCN(C2CCCCC2)CC1	Sm TGR block inconclusive (no result: Pf growth 48h)
CCS(=O)(=O)Nc1ccc(C2=NN(C(=O)c3ccco3)C(c3cccc(F)c3)C2)cc1 (centres undefined)	Pf growth 48h inconclusive, Pf growth 96h inconclusive
O=C(c1ccncc1)c1ccc(N2CCN(C3CC(=O)N(Cc4cccs4)C3=O)CC2)cc1 (centres undefined)	Sm TGR block inconclusive, Pf growth 96h inconclusive
CCOC(=O)c1c(/N=C/c2ccc(O)cc2O)sc2c1CCC2	AmpC no deterg 10µM, Pf growth 96h inconclusive
CC(=O)c1ccc(OCC(=O)OCc2cc(-c3ccco3)on2)cc1	Sm TGR block 50µM
O=C(CCl)N1c2ccccc2CCc2ccccc21	Sm TGR block 11µM, Pf growth 48h 10µM, Pf growth 96h inconclusive
COc1ccc(-n2c(C)cc(/C=C3\C(=N)N4N=C(CC(=O)N5CCOCC5)SC4=NC3=O)c2C)cc1	Pf growth 48h 13.1µM, Pf growth 96h 13.1µM
Cc1cccc(CCN2C(N(C)C)=NC[C@@H]2Cc2ccccc2)c1	none (no result: AmpC detergent, Sm TGR block, Pf growth 48h, Pf growth 96h)
COc1cc(OC)c2ccc(=O)oc2c1C(CCN1CCCC1)c1ccc(N(C)C)cc1 (centres undefined)	Pf growth 48h inconclusive, Pf growth 96h inconclusive
CCc1ccc(OC(=O)/C=C/c2ccco2)cc1	Sm TGR block 28µM, Pf growth 96h inconclusive
COc1ccccc1NC(=O)NS(=O)(=O)c1ccc(C)cc1	none (no result: Pf growth 96h)
Cc1ccc(-n2c(=O)c3ccc(C(=O)NCc4ccco4)cc3n(Cc3ccccc3Cl)c2=O)cc1	none (no result: SARS PLpro yeast, AmpC no deterg, Pf growth 48h, Pf growth 96h)
O=C(CSC1=NS(=O)(=O)c2ccccc21)Nc1ccccc1	AmpC detergent inconclusive, Sm TGR block 2.51µM (no result: Pf growth 48h)
CC(C)CN1CCC(=O)N([C@H](CSc2ccc(Br)cc2)c2ccccc2)CC1	Sm TGR block 2.8µM
C[N+](C)(C)c1ccc(/C=N/Nc2nc(Cl)c(C#N)c(Cl)c2Cl)cc1	AmpC detergent inconclusive, Sm TGR block 45µM, Pf growth 48h 2.1µM, Pf growth 96h inconclusive
Cc1cc(C(=O)N/N=C/c2ccc(C)s2)n[nH]1	Pf growth 96h inconclusive
CC(=O)CCc1oc2ccc([N+](=O)[O-])cc2c1-c1ccc(C)o1	Sm TGR block 20µM
Cc1ccccc1C(=O)NC1CCCCCCC1	none
Cc1ccc(S(=O)(=O)N(Cc2ccc(Cl)cc2)c2ccccc2C(=O)NCc2ccco2)cc1	Pf growth 48h 6.6µM
N#CCC1c2ccccc2CCN1C(=O)Nc1cccc(C(F)(F)F)c1 (centres undefined)	Pf growth 48h inconclusive, Pf growth 96h inconclusive
CC(C)Oc1ccc(C(=O)Nc2ccc(C(F)(F)F)n(C)c2=O)cc1	none
COc1cccc(N2CN(CCc3ccccc3)CNC2=S)c1	Pf growth 48h inconclusive, Pf growth 96h inconclusive
Cc1ccc(NC(=O)C2CCN(S(=O)(=O)c3ccc4c(c3)NC(=O)C(C)S4)CC2)cc1C (centres undefined)	Pf growth 48h 10µM, Pf growth 96h inconclusive
O=C(NC(=S)Nc1ccc(S(=O)(=O)Nc2nccs2)cc1)c1ccc(F)cc1	AmpC detergent inconclusive, Sm TGR block 28µM
CCc1ccc(CN(Cc2cccnc2)C(=O)/C=C/c2ccc(OC)cc2)cc1	Pf growth 48h 8.3µM, Pf growth 96h inconclusive
COc1ccc(CC2C(=O)NC(=O)NC2=O)c(OC)c1	Sm TGR block 50µM (no result: Pf growth 96h)
O=C(CNS(=O)(=O)c1ccc2ccccc2c1)OCc1nnc(-c2ccccc2)o1	none (no result: Pf growth 48h)
COc1ccc(NC(=O)CSc2nc3[nH]c(=O)cc(O)c3s2)cc1OC	Pf growth 96h inconclusive
CCOc1ccc(OCC(=O)Nc2nnc3n2CCS3)cc1	none (no result: SARS PLpro yeast, AmpC no deterg, Pf growth 48h, Pf growth 96h)
COc1cccc(-c2cc(C(=O)N3CCN(C(c4ccccc4)c4ccccc4)CC3)no2)c1	Pf growth 48h 8.3µM, Pf growth 96h 1.5µM
Cc1ccc(S(=O)(=O)N(CC(=O)N2CCN(c3ccccc3F)CC2)C2CCCCC2)cc1	Pf growth 96h 10.4µM (no result: Pf growth 48h)
COc1ccc(C2c3ccc(O)cc3Oc3ncn(CC(C)C)c(=N)c32)cc1 (centres undefined)	Pf growth 48h 5.2µM
O=C(c1ccc2c(=O)n3c(nc2c1)CCC3)N1CCN(S(=O)(=O)c2cccc(F)c2)CC1	Pf growth 48h 11.7µM, Pf growth 96h inconclusive
CN1CCN(c2ccc(Cl)cc2NC(=O)/C=C/c2cccc(F)c2)CC1	Pf growth 48h 9.28µM, Pf growth 96h inconclusive
O=C(NCc1ccc2c(c1)CCN2C(=O)c1ccncc1)c1ccc(Cl)cc1	none (no result: SARS PLpro yeast, AmpC no deterg, Pf growth 48h, Pf growth 96h)
Cc1cc(C)c2nc(NC(=O)c3ccc(S(=O)(=O)N4CCC(C)CC4)cc3)sc2c1	none (no result: SARS PLpro yeast, AmpC no deterg, Pf growth 48h, Pf growth 96h)
CN1CCN(C(=O)C2CCC(CNS(=O)(=O)c3cccc4cccnc34)CC2)CC1 (centres undefined)	AmpC detergent inconclusive, Pf growth 96h inconclusive (no result: Pf growth 48h)
CC(=O)c1ccc(OCC(=O)N2CCN(S(=O)(=O)c3ccc(C)cc3C)CC2)cc1	Pf growth 48h inconclusive, Pf growth 96h 9.28µM
Cc1oc(C(C)(C)C)cc1-c1cc(NC(=O)c2ccc([N+](=O)[O-])cc2)n[nH]1	Pf growth 48h 1.85µM, Pf growth 96h 2.33µM
COc1ccc(CN(C)CC(=O)NCC(=O)Nc2c(C)cccc2C)cc1	Pf growth 96h inconclusive
CC1CCC(C(=O)NC(C(=O)OCC(=O)c2ccccc2)C(C)C)CC1 (centres undefined)	none (no result: SARS PLpro yeast, AmpC no deterg, Pf growth 48h, Pf growth 96h)
